# Positions count from the first letter of the chain named.
# B1: ACGCCTCG (ssRNA)
# RNA 1: GAGUUCUACAGUCCGACGAUCCCAACACGCCUCGCACCUGGAAUUCUCGGGUGCCAA
# RNA 2: UGGAGUGUGACAAUGGUGUUUG
# DNA 1: GATCGTCGGACTGTAGAACTC
# DNA 2: TTGGCACCCGAGAATTCCA
# modifications: constant regions annealed to DNA blockers; guide miR-122 5' phosphate
# B2: GCATCTTG (ssRNA)
# RNA 1: B1 RNA 1 with A27G, G29A, C30U, C33U
# RNA 2: UGGAGUGUGACAAUGGUGUUUG
# DNA 1: GATCGTCGGACTGTAGAACTC
# DNA 2: TTGGCACCCGAGAATTCCA
# modifications: constant regions annealed to DNA blockers; guide miR-122 5' phosphate
# B3: GTACTCTG (ssRNA)
# RNA 1: B1 RNA 1 with A27G, C28U, G29A, C31U, U32C, C33U
# RNA 2: UGGAGUGUGACAAUGGUGUUUG
# DNA 1: GATCGTCGGACTGTAGAACTC
# DNA 2: TTGGCACCCGAGAATTCCA
# modifications: constant regions annealed to DNA blockers; guide miR-122 5' phosphate
# B4: ACATTCTA (ssRNA)
# RNA 1: B1 RNA 1 with G29A, C30U, C31U, U32C, C33U, G34A
# RNA 2: UGGAGUGUGACAAUGGUGUUUG
# DNA 1: GATCGTCGGACTGTAGAACTC
# DNA 2: TTGGCACCCGAGAATTCCA
# modifications: constant regions annealed to DNA blockers; guide miR-122 5' phosphate
# B5: ACGCTTCG (ssRNA)
# RNA 1: B1 RNA 1 with C31U
# RNA 2: UGGAGUGUGACAAUGGUGUUUG
# DNA 1: GATCGTCGGACTGTAGAACTC
# DNA 2: TTGGCACCCGAGAATTCCA
# modifications: constant regions annealed to DNA blockers; guide miR-122 5' phosphate
# B6: ATACTTCG (ssRNA)
# RNA 1: B1 RNA 1 with C28U, G29A, C31U
# RNA 2: UGGAGUGUGACAAUGGUGUUUG
# DNA 1: GATCGTCGGACTGTAGAACTC
# DNA 2: TTGGCACCCGAGAATTCCA
# modifications: constant regions annealed to DNA blockers; guide miR-122 5' phosphate
# B7: GTACCCCG (ssRNA)
# RNA 1: B1 RNA 1 with A27G, C28U, G29A, U32C
# RNA 2: UGGAGUGUGACAAUGGUGUUUG
# DNA 1: GATCGTCGGACTGTAGAACTC
# DNA 2: TTGGCACCCGAGAATTCCA
# modifications: constant regions annealed to DNA blockers; guide miR-122 5' phosphate
# B8: GCATTTCG (ssRNA)
# RNA 1: B1 RNA 1 with A27G, G29A, C30U, C31U
# RNA 2: UGGAGUGUGACAAUGGUGUUUG
# DNA 1: GATCGTCGGACTGTAGAACTC
# DNA 2: TTGGCACCCGAGAATTCCA
# modifications: constant regions annealed to DNA blockers; guide miR-122 5' phosphate
# B9: ATACCTCG (ssRNA)
# RNA 1: B1 RNA 1 with C28U, G29A
# RNA 2: UGGAGUGUGACAAUGGUGUUUG
# DNA 1: GATCGTCGGACTGTAGAACTC
# DNA 2: TTGGCACCCGAGAATTCCA
# modifications: constant regions annealed to DNA blockers; guide miR-122 5' phosphate
# B10: ATACTCTG (ssRNA)
# RNA 1: B1 RNA 1 with C28U, G29A, C31U, U32C, C33U
# RNA 2: UGGAGUGUGACAAUGGUGUUUG
# DNA 1: GATCGTCGGACTGTAGAACTC
# DNA 2: TTGGCACCCGAGAATTCCA
# modifications: constant regions annealed to DNA blockers; guide miR-122 5' phosphate
# B11: ACATCTTA (ssRNA)
# RNA 1: B1 RNA 1 with G29A, C30U, C33U, G34A
# RNA 2: UGGAGUGUGACAAUGGUGUUUG
# DNA 1: GATCGTCGGACTGTAGAACTC
# DNA 2: TTGGCACCCGAGAATTCCA
# modifications: constant regions annealed to DNA blockers; guide miR-122 5' phosphate
# B12: ATATCCTA (ssRNA)
# RNA 1: B1 RNA 1 with C28U, G29A, C30U, U32C, C33U, G34A
# RNA 2: UGGAGUGUGACAAUGGUGUUUG
# DNA 1: GATCGTCGGACTGTAGAACTC
# DNA 2: TTGGCACCCGAGAATTCCA
# modifications: constant regions annealed to DNA blockers; guide miR-122 5' phosphate
# B13: ACGTTCCG (ssRNA)
# RNA 1: B1 RNA 1 with C30U, C31U, U32C
# RNA 2: UGGAGUGUGACAAUGGUGUUUG
# DNA 1: GATCGTCGGACTGTAGAACTC
# DNA 2: TTGGCACCCGAGAATTCCA
# modifications: constant regions annealed to DNA blockers; guide miR-122 5' phosphate
# B14: ATATCTCG (ssRNA)
# RNA 1: B1 RNA 1 with C28U, G29A, C30U
# RNA 2: UGGAGUGUGACAAUGGUGUUUG
# DNA 1: GATCGTCGGACTGTAGAACTC
# DNA 2: TTGGCACCCGAGAATTCCA
# modifications: constant regions annealed to DNA blockers; guide miR-122 5' phosphate
# B15: ATGCCCTA (ssRNA)
# RNA 1: B1 RNA 1 with C28U, U32C, C33U, G34A
# RNA 2: UGGAGUGUGACAAUGGUGUUUG
# DNA 1: GATCGTCGGACTGTAGAACTC
# DNA 2: TTGGCACCCGAGAATTCCA
# modifications: constant regions annealed to DNA blockers; guide miR-122 5' phosphate
# B16: GTACTTCG (ssRNA)
# RNA 1: B1 RNA 1 with A27G, C28U, G29A, C31U
# RNA 2: UGGAGUGUGACAAUGGUGUUUG
# DNA 1: GATCGTCGGACTGTAGAACTC
# DNA 2: TTGGCACCCGAGAATTCCA
# modifications: constant regions annealed to DNA blockers; guide miR-122 5' phosphate
# B17: GCACCTTG (ssRNA)
# RNA 1: B1 RNA 1 with A27G, G29A, C33U
# RNA 2: UGGAGUGUGACAAUGGUGUUUG
# DNA 1: GATCGTCGGACTGTAGAACTC
# DNA 2: TTGGCACCCGAGAATTCCA
# modifications: constant regions annealed to DNA blockers; guide miR-122 5' phosphate
# B18: ACATTTCG (ssRNA)
# RNA 1: B1 RNA 1 with G29A, C30U, C31U
# RNA 2: UGGAGUGUGACAAUGGUGUUUG
# DNA 1: GATCGTCGGACTGTAGAACTC
# DNA 2: TTGGCACCCGAGAATTCCA
# modifications: constant regions annealed to DNA blockers; guide miR-122 5' phosphate
# B19: ATGTCTCG (ssRNA)
# RNA 1: B1 RNA 1 with C28U, C30U
# RNA 2: UGGAGUGUGACAAUGGUGUUUG
# DNA 1: GATCGTCGGACTGTAGAACTC
# DNA 2: TTGGCACCCGAGAATTCCA
# modifications: constant regions annealed to DNA blockers; guide miR-122 5' phosphate
# B20: ATGCTTCG (ssRNA)
# RNA 1: B1 RNA 1 with C28U, C31U
# RNA 2: UGGAGUGUGACAAUGGUGUUUG
# DNA 1: GATCGTCGGACTGTAGAACTC
# DNA 2: TTGGCACCCGAGAATTCCA
# modifications: constant regions annealed to DNA blockers; guide miR-122 5' phosphate
# B21: ACATTTTG (ssRNA)
# RNA 1: B1 RNA 1 with G29A, C30U, C31U, C33U
# RNA 2: UGGAGUGUGACAAUGGUGUUUG
# DNA 1: GATCGTCGGACTGTAGAACTC
# DNA 2: TTGGCACCCGAGAATTCCA
# modifications: constant regions annealed to DNA blockers; guide miR-122 5' phosphate
# B22: ATGTCCCG (ssRNA)
# RNA 1: B1 RNA 1 with C28U, C30U, U32C
# RNA 2: UGGAGUGUGACAAUGGUGUUUG
# DNA 1: GATCGTCGGACTGTAGAACTC
# DNA 2: TTGGCACCCGAGAATTCCA
# modifications: constant regions annealed to DNA blockers; guide miR-122 5' phosphate
# B23: ACGTCTTG (ssRNA)
# RNA 1: B1 RNA 1 with C30U, C33U
# RNA 2: UGGAGUGUGACAAUGGUGUUUG
# DNA 1: GATCGTCGGACTGTAGAACTC
# DNA 2: TTGGCACCCGAGAATTCCA
# modifications: constant regions annealed to DNA blockers; guide miR-122 5' phosphate
# B24: ACATCTTG (ssRNA)
# RNA 1: B1 RNA 1 with G29A, C30U, C33U
# RNA 2: UGGAGUGUGACAAUGGUGUUUG
# DNA 1: GATCGTCGGACTGTAGAACTC
# DNA 2: TTGGCACCCGAGAATTCCA
# modifications: constant regions annealed to DNA blockers; guide miR-122 5' phosphate
# B25: ATGCTTTG (ssRNA)
# RNA 1: B1 RNA 1 with C28U, C31U, C33U
# RNA 2: UGGAGUGUGACAAUGGUGUUUG
# DNA 1: GATCGTCGGACTGTAGAACTC
# DNA 2: TTGGCACCCGAGAATTCCA
# modifications: constant regions annealed to DNA blockers; guide miR-122 5' phosphate
# Target: AGO2 L192P (Homo sapiens, UniProt Q9UKV8 1-859, L192P;S387D;S824A;S828D;S831D;S834A)
# Sequence (Q9UKV8 whole entry L192P/S387D/S824A/S828D/S831D/S834A): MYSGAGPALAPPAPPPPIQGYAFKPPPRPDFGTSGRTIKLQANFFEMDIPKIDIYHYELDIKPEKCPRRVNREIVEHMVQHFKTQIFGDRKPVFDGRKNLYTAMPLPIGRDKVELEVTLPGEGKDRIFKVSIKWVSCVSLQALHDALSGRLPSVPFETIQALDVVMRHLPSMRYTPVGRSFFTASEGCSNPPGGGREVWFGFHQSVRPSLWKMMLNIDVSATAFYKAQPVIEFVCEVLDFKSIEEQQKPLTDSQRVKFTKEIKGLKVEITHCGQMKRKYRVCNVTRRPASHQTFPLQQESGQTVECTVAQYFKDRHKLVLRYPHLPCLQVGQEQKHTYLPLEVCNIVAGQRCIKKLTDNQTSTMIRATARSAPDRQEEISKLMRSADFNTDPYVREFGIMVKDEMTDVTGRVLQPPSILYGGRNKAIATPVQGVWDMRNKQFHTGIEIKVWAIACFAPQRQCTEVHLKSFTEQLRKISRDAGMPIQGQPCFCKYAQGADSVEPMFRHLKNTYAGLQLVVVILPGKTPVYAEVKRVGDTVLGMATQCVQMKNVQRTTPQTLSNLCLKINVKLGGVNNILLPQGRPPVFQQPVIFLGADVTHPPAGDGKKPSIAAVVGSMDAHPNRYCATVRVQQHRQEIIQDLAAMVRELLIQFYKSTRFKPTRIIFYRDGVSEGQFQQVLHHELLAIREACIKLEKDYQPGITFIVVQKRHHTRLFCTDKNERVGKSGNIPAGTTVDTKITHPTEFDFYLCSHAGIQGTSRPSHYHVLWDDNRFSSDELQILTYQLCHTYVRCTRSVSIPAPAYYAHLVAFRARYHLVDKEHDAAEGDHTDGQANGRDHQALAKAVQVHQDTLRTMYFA
# Assay: RNA Bind-n-Seq (nitrocellulose filter binding and sequencing); miR-122 guide loaded in AGO2; 60 min incubation; 30 mM Tris pH 8.0, 100 mM potassium acetate, 2 mM magnesium acetate, 0.5 mM TCEP, 0.005% NP-40, 0.01 mg/ml yeast tRNA; 3 nM AGO2-miR-122, 100 nM RNA library; 60; high values mean tight binding
# Conditions: protein: recombinant; tags: His6 (N-terminal, pFastBac HTA)
# Procedure, shortened: (§1)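 His-tagged AGO2 was expressed in Sf9 insect cells by baculovirus, loaded with a synthetic guide RNA, and purified by Ni-NTA and a biotinylated capture oligo. Bound RNA was extracted, reverse-transcribed, barcode-amplified and Illumina-sequenced. Fold enrichment is each sequence's read fraction divided by its input-library read fraction.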
row,Binder,binding signal
1,B1,0.351 fold enrichment over input
2,B2,0.349 fold enrichment over input
3,B3,0.332 fold enrichment over input
4,B4,0.493 fold enrichment over input
5,B5,0.346 fold enrichment over input
6,B6,0.406 fold enrichment over input
7,B7,0.358 fold enrichment over input
8,B8,0.358 fold enrichment over input
9,B9,0.339 fold enrichment over input
10,B10,0.349 fold enrichment over input
11,B11,0.519 fold enrichment over input
12,B12,0.467 fold enrichment over input
13,B13,0.361 fold enrichment over input
14,B14,0.351 fold enrichment over input
15,B15,0.457 fold enrichment over input
16,B16,0.351 fold enrichment over input
17,B17,0.387 fold enrichment over input
18,B18,0.421 fold enrichment over input
19,B19,0.316 fold enrichment over input
20,B20,0.336 fold enrichment over input
21,B21,0.41 fold enrichment over input
22,B22,0.319 fold enrichment over input
23,B23,0.319 fold enrichment over input
24,B24,0.386 fold enrichment over input
25,B25,0.354 fold enrichment over input

# Target: AGO2 A367P (Homo sapiens, UniProt Q9UKV8 1-859, A367P;S387D;S824A;S828D;S831D;S834A)
# Sequence (Q9UKV8 whole entry A367P/S387D/S824A/S828D/S831D/S834A): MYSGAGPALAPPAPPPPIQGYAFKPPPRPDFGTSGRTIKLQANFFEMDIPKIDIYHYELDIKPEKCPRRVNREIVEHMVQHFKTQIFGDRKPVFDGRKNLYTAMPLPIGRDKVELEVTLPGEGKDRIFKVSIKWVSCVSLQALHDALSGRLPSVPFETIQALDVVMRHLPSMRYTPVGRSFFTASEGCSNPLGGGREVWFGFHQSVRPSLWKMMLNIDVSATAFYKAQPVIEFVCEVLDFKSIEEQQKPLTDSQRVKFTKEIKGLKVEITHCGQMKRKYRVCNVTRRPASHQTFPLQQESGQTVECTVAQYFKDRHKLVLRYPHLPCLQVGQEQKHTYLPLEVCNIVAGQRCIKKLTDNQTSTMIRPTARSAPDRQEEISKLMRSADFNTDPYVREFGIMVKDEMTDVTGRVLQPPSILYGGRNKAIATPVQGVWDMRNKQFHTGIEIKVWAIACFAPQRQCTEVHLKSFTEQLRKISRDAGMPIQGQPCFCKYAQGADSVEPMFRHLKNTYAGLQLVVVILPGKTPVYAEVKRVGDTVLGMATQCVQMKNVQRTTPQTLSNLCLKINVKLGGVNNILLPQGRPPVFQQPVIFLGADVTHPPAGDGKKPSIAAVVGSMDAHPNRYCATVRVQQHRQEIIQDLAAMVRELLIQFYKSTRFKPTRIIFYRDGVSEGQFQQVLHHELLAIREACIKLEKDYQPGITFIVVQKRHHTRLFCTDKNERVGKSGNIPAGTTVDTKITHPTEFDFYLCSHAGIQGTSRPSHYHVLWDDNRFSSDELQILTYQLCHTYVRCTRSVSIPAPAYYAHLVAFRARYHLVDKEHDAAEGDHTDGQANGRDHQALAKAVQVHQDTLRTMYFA
# Assay: as above
# Conditions: protein: recombinant; tags: His6 (N-terminal, pFastBac HTA)
# Procedure, shortened: as §1
row,Binder,binding signal
1,B1,0.15 fold enrichment over input
2,B2,0.123 fold enrichment over input
3,B3,0.134 fold enrichment over input
4,B4,0.178 fold enrichment over input
5,B5,0.139 fold enrichment over input
6,B6,0.138 fold enrichment over input
7,B7,0.123 fold enrichment over input
8,B8,0.127 fold enrichment over input
9,B9,0.127 fold enrichment over input
10,B10,0.134 fold enrichment over input
11,B11,0.197 fold enrichment over input
12,B12,0.17 fold enrichment over input
13,B13,0.128 fold enrichment over input
14,B14,0.124 fold enrichment over input
15,B15,0.166 fold enrichment over input
16,B16,0.13 fold enrichment over input
17,B17,0.154 fold enrichment over input
18,B18,0.151 fold enrichment over input
19,B20,0.127 fold enrichment over input
20,B21,0.143 fold enrichment over input
21,B22,0.125 fold enrichment over input
22,B23,0.134 fold enrichment over input
23,B24,0.135 fold enrichment over input
24,B25,0.12 fold enrichment over input

# Target: AGO2 T357M (Homo sapiens, UniProt Q9UKV8 1-859, T357M;S387D;S824A;S828D;S831D;S834A)
# Sequence (Q9UKV8 whole entry T357M/S387D/S824A/S828D/S831D/S834A): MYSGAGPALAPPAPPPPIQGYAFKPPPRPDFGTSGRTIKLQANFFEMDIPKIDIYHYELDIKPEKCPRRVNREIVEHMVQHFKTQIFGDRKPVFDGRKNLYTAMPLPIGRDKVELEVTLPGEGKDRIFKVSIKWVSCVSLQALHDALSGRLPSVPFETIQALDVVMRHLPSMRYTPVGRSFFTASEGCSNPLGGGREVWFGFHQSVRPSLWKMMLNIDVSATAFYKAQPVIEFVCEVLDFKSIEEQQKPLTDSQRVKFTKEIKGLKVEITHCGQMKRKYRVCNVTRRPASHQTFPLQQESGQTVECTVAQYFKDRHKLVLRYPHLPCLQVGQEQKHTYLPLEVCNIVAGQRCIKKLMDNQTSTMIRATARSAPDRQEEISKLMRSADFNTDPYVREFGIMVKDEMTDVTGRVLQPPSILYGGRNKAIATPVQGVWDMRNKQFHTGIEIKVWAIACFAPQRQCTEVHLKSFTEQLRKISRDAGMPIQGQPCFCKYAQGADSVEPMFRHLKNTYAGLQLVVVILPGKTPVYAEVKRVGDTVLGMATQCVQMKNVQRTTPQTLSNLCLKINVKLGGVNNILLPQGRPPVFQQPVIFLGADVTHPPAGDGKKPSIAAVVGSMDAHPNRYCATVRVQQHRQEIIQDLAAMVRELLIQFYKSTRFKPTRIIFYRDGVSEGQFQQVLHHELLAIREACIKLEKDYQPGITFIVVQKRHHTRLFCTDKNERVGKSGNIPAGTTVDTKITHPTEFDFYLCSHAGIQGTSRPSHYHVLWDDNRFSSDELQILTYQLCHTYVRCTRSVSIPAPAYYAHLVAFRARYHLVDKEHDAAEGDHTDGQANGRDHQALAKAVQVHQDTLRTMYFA
# Assay: as above
# Conditions: protein: recombinant; tags: His6 (N-terminal, pFastBac HTA)
# Procedure, shortened: as §1
row,Binder,binding signal
1,B1,0.48 fold enrichment over input
2,B2,0.425 fold enrichment over input
3,B3,0.423 fold enrichment over input
4,B4,0.557 fold enrichment over input
5,B5,0.445 fold enrichment over input
6,B6,0.509 fold enrichment over input
7,B7,0.475 fold enrichment over input
8,B8,0.486 fold enrichment over input
9,B9,0.409 fold enrichment over input
10,B10,0.504 fold enrichment over input
11,B11,0.562 fold enrichment over input
12,B12,0.569 fold enrichment over input
13,B13,0.44 fold enrichment over input
14,B14,0.398 fold enrichment over input
15,B15,0.544 fold enrichment over input
16,B16,0.538 fold enrichment over input
17,B17,0.503 fold enrichment over input
18,B18,0.514 fold enrichment over input
19,B19,0.415 fold enrichment over input
20,B20,0.474 fold enrichment over input
21,B21,0.537 fold enrichment over input
22,B22,0.416 fold enrichment over input
23,B23,0.501 fold enrichment over input
24,B24,0.458 fold enrichment over input
25,B25,0.455 fold enrichment over input

# Target: AGO2 F182del (Homo sapiens, UniProt Q9UKV8 1-859, S387D;S824A;S828D;S831D;S834A;del182-182)
# Sequence (Q9UKV8 other isoform, or with tags, fused parts or gaps S387D;S824A;S828D;S831D;S834A;del182-182): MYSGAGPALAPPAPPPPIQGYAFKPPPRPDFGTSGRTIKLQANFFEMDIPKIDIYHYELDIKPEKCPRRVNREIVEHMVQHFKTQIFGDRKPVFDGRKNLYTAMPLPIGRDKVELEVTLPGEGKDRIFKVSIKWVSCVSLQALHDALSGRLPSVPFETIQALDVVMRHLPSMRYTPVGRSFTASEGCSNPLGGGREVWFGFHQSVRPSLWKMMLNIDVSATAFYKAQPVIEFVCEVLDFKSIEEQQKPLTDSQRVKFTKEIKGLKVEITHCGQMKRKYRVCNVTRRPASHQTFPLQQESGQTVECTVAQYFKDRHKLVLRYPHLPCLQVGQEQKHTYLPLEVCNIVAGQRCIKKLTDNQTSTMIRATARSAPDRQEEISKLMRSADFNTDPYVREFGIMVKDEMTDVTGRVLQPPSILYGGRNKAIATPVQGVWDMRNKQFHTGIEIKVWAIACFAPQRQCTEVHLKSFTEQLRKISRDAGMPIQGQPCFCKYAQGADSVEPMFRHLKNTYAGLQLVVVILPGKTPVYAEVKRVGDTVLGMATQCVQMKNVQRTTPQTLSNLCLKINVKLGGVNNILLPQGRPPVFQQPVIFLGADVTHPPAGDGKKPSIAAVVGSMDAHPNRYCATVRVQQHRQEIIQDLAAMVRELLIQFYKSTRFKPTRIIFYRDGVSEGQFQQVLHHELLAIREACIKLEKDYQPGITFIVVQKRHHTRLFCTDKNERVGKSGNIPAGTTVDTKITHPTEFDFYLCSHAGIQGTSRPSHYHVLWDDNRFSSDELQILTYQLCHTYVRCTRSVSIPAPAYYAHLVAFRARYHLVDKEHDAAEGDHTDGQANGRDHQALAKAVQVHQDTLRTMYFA
# Assay: as above
# Conditions: protein: recombinant; tags: His6 (N-terminal, pFastBac HTA)
# Procedure, shortened: as §1
row,Binder,binding signal
1,B4,0.309 fold enrichment over input
2,B11,0.33 fold enrichment over input

# — PMC12529666, “Dysregulation of AGO2-miRNA dynamics underlies the AGO2-associated Lessel–Kreienkamp syndrome”
